Test results from PubChem BioAssay.

assay: binders from COS7 lysate, DM2A8 probe, primary screen, torsin A project, cell lysate, small-molecule microarray, fluorescence 635/667 (AID 1065); details: higher = more signal, COS7 lysate expressing mutant human TOR1A

Row | Compound | composite z-score
1 | COC(=O)[C@@]1(Cc2ccccc2)[C@H]2c3cc(C(=O)N4CCCC4)n(Cc4ccc(OC(F)(F)F)cc4)c3C[C@H]2CN1C(=O)c1ccccc1 | -0.277
2 | CO[C@H]1O[C@H](CO)[C@@H](OC(=O)c2ccc(Br)cc2)[C@@H]2OC(=O)[C@H](Cc3cccc(Br)c3)C/C=C/C[C@@H](Cc3cccc(Br)c3)C(=O)O[C@@H]12 | 0.665
3 | Cc1ccc(N2C(=O)c3ccccc3[C@](C)(C(=O)NC(C)C)[C@@H]2c2ccc(CO)cc2)nc1 | -1.06
4 | NC(=O)[C@@H]1[C@H]2C(=O)O[C@H](c3ccccc3)[C@H](c3ccccc3)N2[C@H](c2ccccc2OCCO)[C@@]12C(=O)Nc1ccc(C#CCCO)cc12 | 0.45
5 | O=C1O[C@H](c2ccccc2)[C@H](c2ccccc2)N2[C@H]1[C@@H](C(=O)N1CCN(c3ncccn3)CC1)[C@]1(C(=O)Nc3ccc(C#CCCO)cc31)[C@H]2c1ccc(OCCO)cc1 | 1.26
6 | CCCC=C(CCC)[C@@H](NS(=O)(=O)c1cccc2cccnc12)c1ccc(C(=O)OC)cc1 | 1.19

assay: binders of probe aFGF2 on microarray, primary screen, stem cell growth factor project, biochemical, small-molecule microarray, fluorescence 635/667 (AID 1067); details: higher = more signal;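 further: measures binding of biotinylated aFGF2 protein to printed compounds on slides; z-score merges feature fluorescence and signal-to-noise across triplicate slides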

Row | Compound | composite z-score
7 | O=C1C[C@@](C(=O)O)(c2ccc([N+](=O)[O-])cc2)[C@@H](c2ccc(CO)cc2)N1CC12CC3CC(CC(C3)C1)C2 | -0.009
8 | Cc1ccc(S[C@]2(C(=O)O)CC(=O)N(Cc3ccccc3C(F)(F)F)[C@@H]2c2ccc(CO)cc2)cc1 | -0.172
9 | COC(=O)c1ccc(OC)c(/C=C\CC(CCc2ccccc2)OC(C)=O)c1 (stereo not given) | -0.118
10 | C#CCNS(=O)(=O)N(C)C | -0.0291
11 | O=C1CSC(c2cccc([N+](=O)[O-])c2)N1c1ccccc1 (stereo not given) | -0.0161
12 | CCN(CC)c1ccc(N2CC=CC34O[C@@H]5/C=C\CCCOC(=O)C5[C@H]3C(=O)N(CCCCCO)[C@@H]4C2=O)cc1 (stereo not given in full) | -0.205
13 | OCc1ccc(-c2cc[n+](Cc3cccc(OC(F)(F)F)c3)cc2)cc1 | -0.0887
14 | COCC1=C([C@H](O)CCc2ccccc2)[C@H](CO)[C@@H]2C(=O)N(C)C(=O)[C@@H]2C1 | -0.235
15 | COC(=O)[C@@]1(Cc2ccc(F)cc2)[C@H]2c3cc(C(=O)N(C)C)n(Cc4ccc(C)c(F)c4F)c3C[C@H]2CN1C(=O)c1ccccc1 | 0.0697
16 | CCOC(=O)C[C@H]1[C@H](OC(=O)c2ccc(C(=O)c3ccccc3)cc2)[C@@H](NC(=O)C2CCCCC2)c2cc(OCCCO)ccc2N1C(=O)Cc1ccc(OC)cc1 | 0.0007
17 | CCCN1C(=O)[C@@]2(Cc3ccccc3)N=C(c3ccc(OCCCO)cc3)O[C@H]2c2ccccc21 | -0.047
18 | O=C1C2C=CC(C(O)c3ccccn3)N(Nc3ccccc3)C2C(=O)N1c1ccccc1 (stereo not given) | -0.105
19 | COc1cc(C(O)C2C=CC3C(=O)N(C)C(=O)C3N2NC(=O)OC(C)(C)C)cc(OC)c1OC (stereo not given) | 0.265
20 | COCC(=C=CC[C@@H](O)c1ccccc1OCCO)C[C@@H](O)c1ccccn1 | -0.0775
21 | C[N+](C)(C)CCCC[C@@H]1NC(=O)[C@@H]2C[C@H](C(=O)O)[C@H](c3cccc(OCCO)c3)N2C1=O | -0.179
22 | C=CCC(OC(C)=O)[C@@H]1[C@@H](N(Cc2ccc(-c3cccc(C(F)(F)F)c3)o2)C(=O)c2cccc3ccccc23)c2cc(OCCCO)ccc2N1C(=O)c1ccc(-c2ccccc2)cc1 (stereo not given in full) | -0.12
23 | COCCCNC(=O)[C@@]1(C)c2ccccc2C(=O)N(c2ccc(C)cn2)[C@H]1c1ccc(CO)cc1 | -0.308
24 | COCCCNC(=O)[C@@]1(Cc2ccccc2CN=[N+]=[N-])N=C(c2ccc(OCCCO)cc2)O[C@H]1c1ccccc1N=[N+]=[N-] | 0.0524
25 | CC1(C)[C@@H]2CC(C(O)C3C=CC4C(=O)N(c5ccccc5)C(=O)C4N3Nc3ccccc3F)=C[C@@H]1C2 (stereo not given in full) | -0.0092
26 | CCOC(=O)C[C@H]1[C@H](OC(=O)Cc2ccc3c(c2)OCO3)[C@@H](NC(=O)c2ccccc2)c2cc(OCCCO)ccc2N1C(=O)c1ccc2ccccc2n1 | -0.147
27 | C=CC[C@]1(C(=O)NCC(O)CO)N=C(c2ccc(OCCCO)cc2)O[C@H]1c1ccccc1N=[N+]=[N-] (stereo not given in full) | 0.0649
28 | C=C(COC)C(=O)CC[C@H](OC(=O)c1ccccc1-c1ccccc1C(=O)O)c1ccc(OCCO)cc1 | -0.0729
29 | COC(=O)[C@@]1(Cc2ccc(OC)cc2)[C@H]2c3cc(C(=O)N(C)C)n(Cc4cc(F)c(F)c(F)c4)c3C[C@H]2CN1C(=O)c1ccccc1 | 0.329
30 | C=CCC(OC(C)=O)[C@@H]1[C@@H](N(Cc2ccc(-c3ccccc3)cc2)C(=O)Cc2ccc(OC)cc2)c2cc(OCCCO)ccc2N1C(=O)c1ccc(-c2ccccc2)cc1 (stereo not given in full) | -0.0158
